Data: article PMC6212790, “How bacterial xenogeneic silencer rok distinguishes foreign from self DNA in its resident genome”
The full ranking holds about 33,000 sequences; the median of “e-score” is about -0.037, and the highest 2% start at about 0.34. What follows is part of a selection rich in the highest values, with near analogues and random picks from the rest.

Molecular target: T1, GST-Rok (full length) (Bacillus subtilis subsp. subtilis str. …, UniProt O34857 1-191)
T1 sequence: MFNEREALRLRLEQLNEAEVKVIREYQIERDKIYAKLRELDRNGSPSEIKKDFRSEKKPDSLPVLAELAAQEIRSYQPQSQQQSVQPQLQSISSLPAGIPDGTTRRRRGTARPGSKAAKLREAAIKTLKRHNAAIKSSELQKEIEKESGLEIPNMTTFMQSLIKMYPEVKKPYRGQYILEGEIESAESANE
Experiment: protein binding microarray; Rok is a gene silencer of Bacillus subtilis; high values mean tight binding
Settings: protein: recombinant; tags: GST (pTH5325, pDEST15-Magic modified); dsDNA, one strand shown
Outline: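 Each has a 25-mer constant primer and a 35-mer variable part from a de Bruijn sequence of order 10, covering every non-palindromic 8-mer at least 32 times (palindromic 16). Preference for each 8-mer is given as a rank-based, unitless enrichment score (E-score). Its range runs from 0.5 (most favored) to −0.5 (most disfavored).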

Sequence	binding signal
GTGACAAC	-0.0442 E-score
TGTGAGAA	0.216 E-score
ACCAACAA	-0.105 E-score
AATCTCCG	0.0469 E-score
AGAAAACC	-0.176 E-score
AACATCTA	0.236 E-score
ACCGCCAC	-0.135 E-score
AGCCCTAA	-0.164 E-score
GTACATTA	0.262 E-score
AAGGTTGT	-0.00326 E-score
ATATTTTA	0.412 E-score
GAAACTTC	0.224 E-score
CTAGTTAA	0.349 E-score
CGCGGTAA	0.147 E-score
AAATACTG	0.327 E-score
CTCCCAAC	-0.0944 E-score
CAGTAGAA	0.391 E-score
CTATATCC	0.0894 E-score
CAAGTCAA	0.171 E-score
GTGATATA	0.25 E-score
AATATAGA	0.365 E-score
AAAAATAC	0.32 E-score
GTCTACCA	0.0944 E-score
CTTAGGTC	0.00712 E-score
ATACTATC	0.378 E-score
CGATATAG	0.191 E-score

Sequence	binding signal
GATTCTAC	0.393 E-score
TAGTAATA	0.408 E-score
CTCACTGC	0.0486 E-score
GCCGCTCA	-0.181 E-score
TACAAGTA	0.288 E-score
TCTACTAA	0.353 E-score
GAAGGTTA	-0.0133 E-score
ATAGACTA	0.186 E-score
CTAATATC	0.255 E-score
ATATTTGC	0.285 E-score
ATATAGCG	0.349 E-score
ATATAAAG	0.17 E-score
AACTATTG	0.378 E-score
GTTATTTA	0.197 E-score
ATTTTACA	0.311 E-score
GTTAGAAC	0.0808 E-score
GTGGGTAA	0.142 E-score
CGTAGCTC	0.0159 E-score
CGTTTTAA	0.191 E-score
CATAATTA	0.362 E-score
GGAATCTA	0.363 E-score
ACCGATAG	0.0776 E-score
GCCTACTA	0.0988 E-score
ATTAGGCC	-0.131 E-score
CATCACAG	-0.0903 E-score
CATCAGGC	-0.154 E-score

Sequence	binding signal
ACTTACCT	0.0398 E-score
ACAAGTCG	-0.122 E-score
AATATTCT	0.338 E-score
AGCGGTAG	0.34 E-score
ATCTACTG	0.382 E-score
AAATTATA	0.413 E-score
ATTTTTGA	0.0221 E-score
TCACGTGA	-0.0446 E-score
TACGAGAA	0.113 E-score
ACTCTACT	0.27 E-score
TCTATTCA	0.0926 E-score
CTAGCGTC	-0.0555 E-score
AGAGCTAG	-0.0248 E-score
GTATTGTA	0.238 E-score
AAATATGA	0.199 E-score
ATACTAGC	0.321 E-score
GATTCACA	0.0605 E-score
CTAACGAG	0.0146 E-score
AGAGCTGC	-0.0428 E-score
ATTACTCG	0.225 E-score
ACTTACAG	-0.0639 E-score
CCTATGCC	-0.0371 E-score
GGAAAATA	0.37 E-score
AGGTTTAA	0.00862 E-score
GAGAAATA	0.305 E-score
CTAGGTCA	-0.0595 E-score

Sequence	binding signal
ATAATTAC	0.385 E-score
ATTTATAA	0.333 E-score
ATACTATG	0.271 E-score
CCTGTTGA	-0.00587 E-score
CGATAGAC	0.0161 E-score
CACCATCG	-0.0961 E-score
GCAGTCTA	0.0175 E-score
GTACCTGA	0.102 E-score
AGTTTCTC	0.274 E-score
CTTATACA	0.283 E-score
TAATACTA	0.419 E-score
ATTTTGTA	0.232 E-score
GATCGATA	0.269 E-score
ACTTCGTC	-0.0747 E-score
ACGAGAAA	-0.0804 E-score
CCGGTATA	-0.0189 E-score
CCGATATA	0.297 E-score
ATGAGGCG	-0.173 E-score
ACGTATCA	0.0936 E-score
AGCCCTTA	-0.135 E-score
AACTACCG	0.417 E-score
AGTTGTGC	0.157 E-score
ACAAAATC	-0.0365 E-score
GCTATCAC	0.244 E-score
AAATTCGT	0.226 E-score
GCCAAGTA	0.107 E-score

Sequence	binding signal
AATTGACG	0.213 E-score
AAGCTATA	0.231 E-score
CGGACTTC	-0.0622 E-score
AATTGTAG	0.28 E-score
ATAATCTC	0.161 E-score
TAACAGTA	0.355 E-score
AACTACCC	0.292 E-score
CTGAATTA	0.134 E-score
GATTCTAA	0.134 E-score
GACCAGTA	0.0441 E-score
GTAATGGA	0.266 E-score
GACTGATA	0.238 E-score
AAGCCAGC	-0.00201 E-score
TCCACAAA	0.0863 E-score
AAATAGCA	0.0964 E-score
CCTGAGCA	-0.194 E-score
AAATATAG	0.317 E-score
CGAGCCAC	-0.119 E-score
ACTATAAG	0.268 E-score
ATTTTACC	0.351 E-score
AAATATGC	0.223 E-score
ACTACTAT	0.465 E-score
AAAGGTTG	-0.0391 E-score
AGCTACCG	0.309 E-score
TAAATGTA	0.411 E-score
AAGTATAC	0.251 E-score

Sequence	binding signal
GCGGTATA	0.347 E-score
CGTAGTTA	0.127 E-score
ATCTTTAA	0.0286 E-score
GCGTACTA	0.082 E-score
ACTATTAG	0.244 E-score
GATTGTAC	0.317 E-score
ACATACTA	0.361 E-score
ATTTTCTG	-0.139 E-score
ATATAAAT	0.422 E-score
CTAAATAC	0.351 E-score
AAACATTT	0.0971 E-score
AGCCCAAC	-0.175 E-score
AGCACTAA	-0.126 E-score
ATAATTTA	0.397 E-score
GTTGGTTA	0.26 E-score
CCTGTAGA	0.0279 E-score
CACAAATA	0.35 E-score
AATAAATA	0.345 E-score
CCCGGCCG	-0.162 E-score
AGTATTAT	0.358 E-score
ATATATAT	0.471 E-score
CCTAGCGA	-0.111 E-score
CATTCTAC	0.407 E-score
AATTGTAC	0.341 E-score
ACATAACG	0.157 E-score
ACTAGATG	0.339 E-score

Sequence	binding signal
AAGTGGTC	-0.0764 E-score
GGTCTAAA	0.0268 E-score
ATATTAAG	0.275 E-score
ACTGCCGC	-0.152 E-score
AACGGTGG	0.0395 E-score
CGTAATTA	0.328 E-score
GATATACA	0.25 E-score
AGACTGTC	0.0207 E-score
CAAGGTCG	-0.126 E-score
GGTATAAC	0.313 E-score
AAAATATG	0.278 E-score
ACAATATA	0.298 E-score
AACGTAGA	0.17 E-score
CAGTAACA	0.0586 E-score
AGCTTACG	-0.0197 E-score
AGCTGAAG	0.0654 E-score
ACTTTTAA	0.158 E-score
CTAGCTAA	0.133 E-score
AATCAATG	0.0424 E-score
CGTCTAAA	-0.027 E-score
AACGACTC	-0.0273 E-score
